# According to PubChem BioAssay AID1645856 (Buhrlage Lab, Dana-Farber Cancer Institute and Novartis …, 2021):
# Hit rate of the full screen: of about 47,000 compounds, about 510 (1.1%) were called active. No stated cut-off is given here; in the data, active means inhibition above about 30%; inactive means the rest. Many of the other results were omitted from the sample, so actives are more common in it than they were.
# Molecular target: Ubiquitin carboxyl-terminal hydrolase 10 (Homo sapiens) (UniProt Q14694)
# Sequence (Q14694 whole entry, looked up): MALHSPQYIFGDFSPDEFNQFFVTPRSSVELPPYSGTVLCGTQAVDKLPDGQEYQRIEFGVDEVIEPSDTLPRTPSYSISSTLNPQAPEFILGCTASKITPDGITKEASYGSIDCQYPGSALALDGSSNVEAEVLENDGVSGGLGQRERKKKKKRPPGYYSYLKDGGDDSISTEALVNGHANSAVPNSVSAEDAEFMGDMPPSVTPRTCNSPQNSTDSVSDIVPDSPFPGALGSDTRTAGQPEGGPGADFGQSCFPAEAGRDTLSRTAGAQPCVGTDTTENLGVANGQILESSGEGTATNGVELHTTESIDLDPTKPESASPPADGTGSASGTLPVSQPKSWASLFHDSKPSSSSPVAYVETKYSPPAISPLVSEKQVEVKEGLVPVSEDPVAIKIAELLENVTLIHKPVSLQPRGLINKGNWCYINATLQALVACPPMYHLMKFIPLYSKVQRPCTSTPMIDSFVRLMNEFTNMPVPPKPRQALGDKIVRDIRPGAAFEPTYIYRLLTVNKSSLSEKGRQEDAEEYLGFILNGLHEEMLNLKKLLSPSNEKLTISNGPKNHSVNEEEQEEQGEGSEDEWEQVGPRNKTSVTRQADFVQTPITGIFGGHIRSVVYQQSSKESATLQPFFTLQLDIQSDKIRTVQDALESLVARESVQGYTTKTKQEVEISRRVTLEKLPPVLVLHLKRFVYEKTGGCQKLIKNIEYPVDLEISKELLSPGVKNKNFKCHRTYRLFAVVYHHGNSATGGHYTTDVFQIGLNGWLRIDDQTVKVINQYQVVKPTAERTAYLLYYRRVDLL
# Assay: blocks human USP10 ubiquitin-rhodamine cleavage (AID 1645856)
# Conditions: purified USP10, Ub-rhodamine fluorescence, 60 min; at 20 µM; active compounds read high
row,SMILES,inhibition
1,CCCCN(C)c1ccc2nnc(CCc3nc(-c4cc(OC)cc(OC)c4)no3)n2n1,-5.1% (inactive)
2,CCOC(=O)N1CCN(Cc2nc3ccc([N+](=O)[O-])cc3c(=O)n2-c2cccc(OC)c2)CC1,-1.3% (inactive)
3,CCOc1ccccc1NC(=O)Cc1cccs1,1.12% (inactive)
4,O=C(Nc1ccc(Cl)cc1F)c1cc(-c2ccccn2)n[nH]1,10.2% (inactive)
5,O=C(NCC1CCCO1)c1[nH]c2ccccc2c1Sc1ccc(Cl)cc1 (stereo unspecified),0.402% (inactive)
6,Cc1ccc(NC(=O)CCOc2ccccc2)cc1S(=O)(=O)Nc1ccccc1Cl,30.4% (active)
7,O=C(NCc1ccc2c(c1)OCO2)c1cn(-c2cccc(Cl)c2)nn1,28.3% (inactive)
8,Cc1ccc(N2CC(c3nnc(NC(=O)CCCc4ccccc4)s3)CC2=O)cc1 (stereo unspecified),8.86% (inactive)
9,O=S(=O)(c1ccc(F)c(Cl)c1)N1CCC(N2CCOCC2)CC1,1.61% (inactive)
10,COc1cccc(NC(=O)COC(=O)c2ccc(OC)c(S(=O)(=O)Nc3cc(Cl)c(OC)cc3OC)c2)c1,0.441% (inactive)
11,O=C1c2ccccc2C2c3[nH]c4ccccc4c3C(c3ccc(F)cc3)CN12 (stereo unspecified),-4.15% (inactive)
12,O=C1NCCCn2cc(S(=O)(=O)NCc3ccc4c(c3)OCO4)cc21,-0.173% (inactive)
13,O=S(=O)(c1cccc2nonc12)N1CCC(n2cccc2)CC1,-1.8% (inactive)
14,Cc1cc(C(=O)N2CCCCC2c2nncn2CC2CC2)nn1C (stereo unspecified),1.03% (inactive)
15,COc1cc(-c2nc(CC(=O)NCCc3c[nH]c4ccc(F)cc34)cs2)cc(OC)c1OC,-1.95% (inactive)
16,O=C(CN1CCCN(c2cc(-c3ccc(N4CCOCC4)cc3)ncn2)CC1)N1CCOCC1,-2.74% (inactive)
17,O=C(NCc1noc(C2CCCC2)n1)c1ccccc1,3.21% (inactive)
18,Cc1cccc(C(=O)NCc2nnc3ccccn23)c1,5.59% (inactive)
19,O=C(NCc1ccco1)N1CCC2(CC1)Nc1ccccc1-n1cccc12,0.0863% (inactive)
20,CCc1cc(C2CCCN2C(=O)NCc2ccc(F)cc2)on1 (stereo unspecified),0.108% (inactive)
21,O=C(O)C1CCCN1C1=NS(=O)(=O)c2ccccc21 (stereo unspecified),0.971% (inactive)
22,Cn1c(=O)c2c3c(cnc2n(C)c1=O)C(=O)CC(c1ccccc1)C3 (stereo unspecified),-1.08% (inactive)
23,N#Cc1ccccc1Cn1c(=O)n(CCCC(=O)NCc2ccc(F)cc2)c(=O)c2ccccc21,34% (active)
24,CCc1noc(-c2ccnc(-n3ncc(C(=O)N4CCC(C)CC4)c3C)c2)n1,-0.304% (inactive)
25,O=C(c1ccccn1)N1CCC(c2nc3ccccc3cc2C(=O)N2CCCC2)CC1,-0.709% (inactive)
26,COc1ccc(C(=O)Cn2nc(C)cc2C)cc1,-2.02% (inactive)

row,SMILES,inhibition
1,O=C(NC1CCCC1)c1cc(-c2cccnc2)n(-c2ccc(F)cc2)n1,1.77% (inactive)
2,COc1ccccc1CN1CCC2(CC1)NC(=O)C(CC(C)C)NC2=O (stereo unspecified),0.757% (inactive)
3,O=C(CSc1n[nH]c(-c2ccccc2Cl)n1)NCC1CCCO1 (stereo unspecified),-1.9% (inactive)
4,COc1ccc(NS(=O)(=O)c2cc(NC(=O)/C=C/c3cccc(OC)c3)ccc2OC)cc1,0.326% (inactive)
5,CC(C)N1CCN(S(=O)(=O)c2cc(-c3nnc(C4CC4)o3)co2)CC1,-5.2% (inactive)
6,O=C(c1ccccc1Cl)N(c1ccccn1)c1ccccn1,-2.33% (inactive)
7,CCN(CC)C(=O)CC[C@H]1CNC(=O)[C@@H]2[C@@H](CCN2CC2CC2)N1C,-0.533% (inactive)
8,COc1ccc(NC(=O)CSc2cn(CC(=O)N3CCCC3)c3ccccc23)cc1,1.6% (inactive)
9,Cn1ccnc1C(NC(=O)c1ccncc1)c1ccc(F)c(F)c1 (stereo unspecified),-4.27% (inactive)
10,Cc1ccc(CNC(=O)CC(c2ccccc2)c2ccccc2)cc1,9.59% (inactive)
11,COc1cccc(CNC(=O)c2nnn(CC(=O)Nc3cc(C)ccc3C)c2N)c1,29.8% (inactive)
12,CC(C)C(NS(=O)(=O)c1ccc(Cl)cc1)C(=O)OCC(=O)C12CC3CC(CC(C3)C1)C2 (stereo unspecified),3.82% (inactive)
13,Cn1c(N2CCN(C(=O)c3ccc(F)cc3)CC2)cc(=O)n(C)c1=O,-3.62% (inactive)
14,O=S(=O)(Nc1cccc(O)c1)c1ccc2oc3ccc(S(=O)(=O)Nc4cccc(O)c4)cc3c2c1,54.6% (active)
15,CC(C)NC(=O)c1cc(-c2cnc(-c3ccnn3C)nc2)cn1CC1CC1,-0.689% (inactive)
16,Fc1ccccc1CSc1nnc(C2CCNCC2)o1,-2.32% (inactive)
17,COC(=O)c1ccccc1NC(=O)c1cnc2ccccn2c1=O,0.362% (inactive)
18,CCOc1ccc(NC(=O)Cn2cc(C(=O)c3ccc(Cl)cc3)c(=O)c3cc(OC)ccc32)cc1,27% (inactive)
19,COc1ccc(-c2cc(C(=O)NCCCN3CCCC3=O)c3ccccc3n2)cc1OC,-3.65% (inactive)
20,Cc1nn(-c2ccc(F)cc2)c(C)c1S(=O)(=O)NC1CC1,-2.46% (inactive)
21,COc1ccc2[nH]c3c(N4CCN(C5CCCCC5)CC4)ncnc3c2c1,2.49% (inactive)
22,C=C1CCC2[C@](C)(CCC[C@]2(C)C(=O)OC)[C@H]1CCc1ccoc1/C=C/C(=O)O (stereo partly specified),46.4% (active)
23,CCOc1ccc(-c2noc(-c3nn(-c4cccc(OC)c4)ccc3=O)n2)cc1,7.86% (inactive)
24,O=C(Cn1c(=O)n(Cc2ccc3c(c2)OCO3)c(=O)c2ccccc21)NCc1ccco1,25.6% (inactive)
25,c1ccc(-c2ccc(NCc3ccc4c(c3)OCO4)nn2)cc1,3.9% (inactive)
